For nine compounds, Potency results are on record in PubChem BioAssay (Tox21).

Unmarked numbers belong to inactive results. Records with an inconclusive call do not appear. Activity calls are given as the source filed them. Unless noted, the call rests on the fitted dose curve; in most records, active means well fitted curve in the direction sought with a large enough effect in the repeat runs; inconclusive means weak or mixed curves; inactive means no such curve, though single readings can be large; an effect the other way counts as inactive or inconclusive.

Experiment [1] is described as follows: qHTS assay to identify small molecule antagonists of the constitutive androstane receptor (CAR) signaling pathway - cell viability counter screen (AID 1224837). Further: nearly all actives have a fitted effect of over 45% in size. Further: potency means the concentration at half of the fitted maximal effect. Put shortly:
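HepG2 cells stably carrying hCAR and CYP2B6-2.2kb reporter, stimulated with 50 nM CITCO and compounds at 15 concentrations for 23 h at 37 C. Viability measured by CellTiter-Fluor fluorescence.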
On the technique in general: Quantitative high-throughput screening tests each substance at several concentrations.

Experiment [2] has as its target Nuclear receptor subfamily 1 group I member 3 (Homo sapiens) (UniProt Q14994). As to the kind of experiment: qHTS assay to identify small molecule antagonists of the constitutive androstane receptor (CAR) signaling pathway (AID 1224838). Further: nearly all actives have a fitted effect of over 40% in size. Further: potency means the concentration at half of the fitted maximal effect. The procedure, abridged:
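HepG2 cells stably carrying hCAR and a CYP2B6-2.2kb luciferase reporter, seeded 4 hrs before compound (15 concentrations). Stimulated with 50 nM CITCO for 24 hr at 37 C. ONE-Glo luminescence read after 30 min at room temperature.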

For experiment [3] the target is unchanged. Kind of experiment: qHTS assay to identify small molecule agonists of the constitutive androstane receptor (CAR) signaling pathway (AID 1224839). Further: nearly all actives have a fitted effect of over 15% in size. Further: potency means the concentration at half of the fitted maximal effect. On activation: series mostly up to about 92 µM. The procedure, abridged: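 HepG2 cells stably co-transfected with hCAR and a CYP2B6-2.2kb luciferase reporter; compounds at 15 concentrations with 0.75 uM PK11195 present. After 24 hr at 37 C, luciferase read by ONE-Glo luminescence.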

A short description of experiment [4]: qHTS assay to identify small molecule antagonists of the estrogen related receptor signaling pathway with the pleiotropic PPARgamma coactivator (PGC) from Tox21 10K library - cell viability counter screen (AID 1224840; active means well fitted cell-killing curve with a large enough effect in the repeat runs, not every such curve was filed as active; further: nearly all actives have a fitted effect of over 40% in size; further: potency means the concentration at half of the fitted maximal effect). Put shortly:
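PGC/ERR cells (2,000/well) plated 6 h, then compound-treated for 17.5 h at 37 C. Viability measured by CellTiter-Fluor fluorescence after 30 min at 37 C, multiplexed with the pathway assay.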

Experiment [5] can be described thus: qHTS assay to identify small molecule agonists of H2AX - cell viability counter screen (AID 1224847; calls by dose curve; further: top concentration of the series differs between compounds; nearly all actives have a fitted effect of over 30% in size). Put shortly: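 CHO-K1 cells plated overnight at 37C, then exposed 3 h at 37C to compounds at 15 concentrations (0.76% DMSO final). Viability by CellTiter-Glo luminescence after 30 min at room temperature.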
Experiment [6] in a line: qHTS RealTime-Glo MT Cell Viability Assay in HepG2 cells - 24 hour (AID 1224867). Further: nearly all actives have a fitted effect of over 50% in size. Further: potency means the concentration at half of the fitted maximal effect. The procedure, abridged: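 Tox21 10K library screened in qHTS format on HepG2 cells carrying RealTime-Glo reagents. Compounds were added after a 5 h preincubation, and the luminescent signal from continuous culture was measured repeatedly during 40 h treatment.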
Experiment [7] in a line: qHTS RealTime-Glo MT Cell Viability Assay in HEK293 cells - 32 hour (AID 1224868). Further: nearly all actives have a fitted effect of over 50% in size. Further: potency means the concentration at half of the fitted maximal effect. Put shortly: (§1)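 Luminescence generated by NanoLuc from substrate produced by living HEK293 cells served as the viability signal. Each value reflects the reading at its stated time point during continuous 40 h compound exposure at 37 C.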
A short description of experiment [8]: A CellTox Green Cytotoxicity Assay to monitor cytotoxicity in HEK293 cells - 0 hour (AID 1224869). Further: nearly all actives have a fitted effect of over 50% in size. The procedure, abridged:
(§2)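 HEK293 cells, 600/well, were preincubated 5 hours and then exposed to compounds at 37 C for up to 40 hours. A cell-impermeant cyanine dye staining dead-cell DNA was read by fluorescence at 0, 8, 16, 24, 32 and 40 h time points.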

Experiment [9] in a line: A CellTox Green Cytotoxicity Assay to monitor cytotoxicity in HEK293 cells - 40 hour (AID 1224871). Further: nearly all actives have a fitted effect of over 45% in size. Put shortly: as §2
A short description of experiment [10]: qHTS RealTime-Glo MT Cell Viability Assay in HEK293 cells - 16 hour (AID 1224872). Further: nearly all actives have a fitted effect of over 50% in size. Further: potency means the concentration at half of the fitted maximal effect. Put shortly: as §1
Experiment [11] has as its target Thyrotropin receptor (Homo sapiens) (UniProt P16473). As to the kind of experiment: qHTS assay to identify small molecule agonists of the thyroid stimulating hormone receptor (TSHR) signaling pathway (AID 1224843; calls by dose curve; further: nearly all actives have a fitted effect of over 45% in size). The procedure, abridged: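 Steps: seed 800 TSHR-HEK293 cells per well; add test compound and hold 30 min at ambient temperature; dispense cAMP-d2 then anti-cAMP cryptate; incubate 1 h at ambient; measure fluorescence intensity.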

Experiment [12] can be described thus: qHTS assay to identify small molecule agonists of the hypoxia (HIF-1) signaling pathway - cell viability counter screen (AID 1224844; calls by dose curve; further: nearly all actives have a fitted effect of over 50% in size). Put shortly: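 HRE-bla ME-180 cells, 2,000/well in 0.5% dialyzed FBS medium, treated 17 h at 37C with compounds. Viability read in the same wells as the bla reporter, by CellTiter-Glo luminescence after 30 min at room temperature.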

Experiment [13] is described as follows: qHTS assay to identify small molecule agonists of H2AX (AID 1224845; active means well fitted activation curve with a large enough effect in the signal ratio in the repeat runs, not every such curve was filed as active; the % refers to the signal ratio). The procedure, abridged:
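Wild-type CHO-K1 cells, plated overnight, exposed 3hr at 37C to 15 concentrations (0.76% DMSO final). Lysed, then HTRF anti-pH2AX (S139) cryptate and anti-H2AX-d2 antibodies, 24 hr room temperature; 665/620 nm emission read.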

Experiment [14] can be described thus: qHTS assay to identify small molecule agonists of the hypoxia (HIF-1) signaling pathway (AID 1224846; active means well fitted activation curve with a large enough effect in the signal ratio in the repeat runs, not every such curve was filed as active; the % refers to the signal ratio). Put shortly:
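HRE-bla ME-180 beta-lactamase reporter cells in medium with 0.5% dialyzed FBS, pre-incubated 5 h then exposed to compounds 17 h at 37C, 5% CO2; reporter induction read with CCF4-AM FRET substrate.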

A short description of experiment [15]: qHTS RealTime-Glo MT Cell Viability Assay in HepG2 cells - 40 hour (AID 1224870). Further: nearly all actives have a fitted effect of over 50% in size. The procedure, abridged: (§3)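 HepG2 cells (600/well) mixed with RealTime-Glo MT reagent, settled 5 h at 37 C/5% CO2 before compound addition. Nonlytic NanoLuc luminescence from viable-cell prosubstrate reduction read repeatedly during 40 h treatment at 37 C.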
A short description of experiment [16]: qHTS RealTime-Glo MT Cell Viability Assay in HepG2 cells - 8 hour (AID 1224873). Further: nearly all actives have a fitted effect of over 55% in size. The procedure, abridged: as §3

Chain of Thyrotropin receptor (Homo sapiens) (P16473 whole entry, looked up): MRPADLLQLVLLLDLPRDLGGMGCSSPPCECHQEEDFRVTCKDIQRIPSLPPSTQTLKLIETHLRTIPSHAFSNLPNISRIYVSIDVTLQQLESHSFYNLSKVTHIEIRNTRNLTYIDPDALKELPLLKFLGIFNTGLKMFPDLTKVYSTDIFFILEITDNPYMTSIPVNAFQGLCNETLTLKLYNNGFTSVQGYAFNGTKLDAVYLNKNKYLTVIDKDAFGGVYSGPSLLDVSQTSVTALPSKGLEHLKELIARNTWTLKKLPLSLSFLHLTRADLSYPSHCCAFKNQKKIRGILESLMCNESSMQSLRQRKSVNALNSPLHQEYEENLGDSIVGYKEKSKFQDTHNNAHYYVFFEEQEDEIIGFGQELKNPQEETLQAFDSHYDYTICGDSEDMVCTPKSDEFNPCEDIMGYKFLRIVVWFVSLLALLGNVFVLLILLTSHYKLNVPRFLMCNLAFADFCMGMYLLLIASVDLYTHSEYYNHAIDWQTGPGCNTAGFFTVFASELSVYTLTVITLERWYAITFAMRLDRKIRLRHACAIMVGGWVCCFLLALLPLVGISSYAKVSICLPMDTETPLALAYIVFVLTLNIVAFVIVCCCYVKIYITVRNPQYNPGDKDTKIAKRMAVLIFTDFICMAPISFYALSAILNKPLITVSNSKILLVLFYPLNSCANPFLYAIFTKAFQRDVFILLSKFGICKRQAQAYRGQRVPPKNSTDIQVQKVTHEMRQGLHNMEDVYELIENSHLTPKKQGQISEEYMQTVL
Chain of Nuclear receptor subfamily 1 group I member 3 (Homo sapiens) (Q14994 whole entry, looked up): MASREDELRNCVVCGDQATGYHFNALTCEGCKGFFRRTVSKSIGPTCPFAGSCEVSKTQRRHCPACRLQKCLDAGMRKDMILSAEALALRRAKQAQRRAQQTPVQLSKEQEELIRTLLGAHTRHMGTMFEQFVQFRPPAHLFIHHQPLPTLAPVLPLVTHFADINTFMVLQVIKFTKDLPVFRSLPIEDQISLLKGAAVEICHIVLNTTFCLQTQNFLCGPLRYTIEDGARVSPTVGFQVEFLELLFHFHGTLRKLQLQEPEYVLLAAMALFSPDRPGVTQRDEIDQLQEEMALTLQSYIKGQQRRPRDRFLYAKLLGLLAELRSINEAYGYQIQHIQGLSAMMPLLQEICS

In the case of `CC(=O)[C@]1(O)Cc2c(O)c3c(c(O)c2[C@@H](O[C@H]2C[C@H](N)[C@H](O)[C@H](C)O2)C1)C(=O)c1ccccc1C3=O`, the Potency in experiment [1] was 2.11 µM (active); in experiment [2], 0.237 µM (active); in experiment [4], 11.9 µM (active); in [6], 6.01 µM (active); in experiment [7], 0.0756 µM (active); in experiment [10] it was 0.535 µM (active). The Potency entry in experiment [3], in experiment [5], in experiment [8] and in experiment [9] was “inactive” in each case.
`O=c1cc[nH]cc1`: the Potency result in experiment [1], in [2], in experiment [3], in experiment [4], in experiment [11] and in [12] was “inactive” each time. Also, the Potency entry in experiment [13], in experiment [14], in experiment [6], in experiment [7], in experiment [8] and in experiment [15] was “inactive” each time. The Potency entry in experiment [9], in experiment [10] and in experiment [16] was “inactive” in each case.
Consider `NCc1ccco1`, for which the Potency entry in experiment [1], in experiment [2], in experiment [3], in [4], in experiment [11] and in [12] was “inactive” throughout. Further, the Potency result in experiment [13], in experiment [14], in experiment [5], in [6], in experiment [8] and in experiment [15] was “inactive” each time. Also, the Potency entry in experiment [9], in experiment [10] and in experiment [16] was “inactive” each time.
Take `CCOC(=O)[C@H](C)O`: the Potency entry in experiment [1], in experiment [2], in [3], in [4], in experiment [12] and in experiment [13] was “inactive” in each case. Besides, the Potency result in experiment [14], in experiment [6], in experiment [7], in [8], in experiment [15] and in [9] was “inactive” throughout. Further, the Potency result in experiment [10] and in experiment [16] was “inactive” each time.
In the case of `CCc1cccc(C)c1N(C(=O)CS(=O)(=O)O)C(C)COC` (configuration not stated), the Potency entry in experiment [1], in experiment [2], in [3], in experiment [4], in experiment [11] and in [12] was “inactive” throughout. Further, the Potency entry in experiment [13], in experiment [14], in experiment [5], in experiment [6], in experiment [7] and in experiment [8] was “inactive” throughout. The Potency entry in experiment [15], in [9], in experiment [10] and in experiment [16] was “inactive” in each case.
`c1ccc(-c2ccccc2-c2ccccc2)cc1`: the Potency result in experiment [1], in [2], in [4], in experiment [6], in experiment [7] and in experiment [8] was “inactive” each time. Besides, the Potency result in [15], in [9], in experiment [10] and in experiment [16] was “inactive” in each case. Moreover, the Potency in [3] was 27.3 µM (active).
On to `CC1CCC(C(C)(C)O)CC1` (configuration not stated), for which the Potency result in [1], in experiment [2], in experiment [3], in experiment [4], in experiment [12] and in [13] was “inactive” each time. Besides, the Potency result in [14], in experiment [6], in experiment [7], in [8], in experiment [15] and in [10] was “inactive” throughout. In addition, the Potency result in [16] was “inactive”.
`O=C1CCC/C=C\CCCCCCCCCC1`: the Potency entry in experiment [1], in experiment [2], in [4], in experiment [6], in [7] and in experiment [8] was “inactive” throughout. For the same compound, the Potency entry in experiment [15] and in experiment [10] was “inactive” throughout. In addition, the Potency in experiment [3] was 27.3 µM (active).
In the case of `COCCC(=O)OC`, the Potency entry in [1], in experiment [2], in experiment [3], in experiment [4], in experiment [11] and in experiment [12] was “inactive” in each case. The Potency entry in experiment [14], in experiment [5], in experiment [6], in experiment [7], in experiment [8] and in experiment [15] was “inactive” in each case. In addition, the Potency entry in experiment [10] and in experiment [16] was “inactive” in each case.
